Results with a measured potency or affinity are listed apart. The source made the active and inactive calls.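 Rule for the calls: active = every repeat run showing a signal drop whose fitted half-maximal concentration is at most twice the top tested concentration; inconclusive = repeat runs disagree, or flat partial drop, or poor fit; inactive = the rest.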
Assay: HEK293T cytotoxicity, dose response, cytotoxicity control for miR-122 modulator project, cell-based, activator set, cherry-pick (AID 720690)
Settings: HEK293T viability, CellTiter-Glo luminescence, 48 h; series mostly up to 26 µM

Structure (SMILES) | outcome
CC(C)NC(=O)Nc1ccc2c(c1)C(=O)N(C)[C@H]1CC[C@H](CC(=O)NCC(F)(F)F)O[C@H]1CO2 | inactive
CN(C[C@H]1[C@H](c2ccccc2)[C@@H](CO)N1CC1CC1)C(=O)c1cccc(F)c1 | inactive
CCNC(=O)Nc1ccc2c(c1)C(=O)N(C)[C@@H]1CC[C@H](CC(=O)NCC3CC3)O[C@@H]1CO2 | inactive
C/C=C/c1ccc([C@@H]2[C@@H](CO)N[C@@H]2CN(CC(C)C)C(=O)c2ccccn2)cc1 | inactive

— PubChem BioAssay AID720690 (Broad Institute, 2013)
